# BoNT-A LC inh2: BoNT/A light chain protease inhibitors, primary screen, biochemical, flow cytometry, MLPCN library | Botulinum neurotoxin type A light chain protease (Clostridium botulinum A str. ATCC 3502) | multiplex microsphere protease substrate cleavage | inhibition, % at 10 µM | 360,000 compounds, 0.17% hits | AID 588499, 2011; also: plate controls were buffer without enzyme for full effect and enzyme alone for no effect
# BoNT F protease: BoNT/F light chain protease inhibitors, primary screen, biochemical, flow cytometry, MLPCN library | Botulinum neurotoxin type F light chain protease (Clostridium botulinum) | Multiplex microsphere protease cleavage assay | inhibition, % at 10 µM | 360,000 compounds, 0.22% hits; in the data active = inhibition above about 35%, passing the limit was not always enough; inconclusive = no clear call, values can overlap the other calls; also: plate controls were buffer without enzyme for full effect and enzyme alone for no effect
# Bead autofluor: counter-screen for toxin protease inhibitors: compound fluorescence; compound autofluorescence counterscreen, microsphere flow cytometry; stronger effect = higher value; 360,000 compounds, 3.1% hits; fluorescence intensity (no concentration beside the values); in the data active = fluorescence intensity above about 16000; inconclusive = no clear call, values can overlap the other calls
# Anthrax LF inh2: Bacillus anthracis LF protease inhibitors, primary screen, biochemical, multiplex microsphere, MLPCN library | Lethal factor (Bacillus anthracis), P15917 | multiplex microsphere protease cleavage assay | inhibition, % at 10 µM | 360,000 compounds, 0.12% hits; also: plate controls were buffer without enzyme for full effect and enzyme alone for no effect
# Target sequence (P15917 whole entry, looked up): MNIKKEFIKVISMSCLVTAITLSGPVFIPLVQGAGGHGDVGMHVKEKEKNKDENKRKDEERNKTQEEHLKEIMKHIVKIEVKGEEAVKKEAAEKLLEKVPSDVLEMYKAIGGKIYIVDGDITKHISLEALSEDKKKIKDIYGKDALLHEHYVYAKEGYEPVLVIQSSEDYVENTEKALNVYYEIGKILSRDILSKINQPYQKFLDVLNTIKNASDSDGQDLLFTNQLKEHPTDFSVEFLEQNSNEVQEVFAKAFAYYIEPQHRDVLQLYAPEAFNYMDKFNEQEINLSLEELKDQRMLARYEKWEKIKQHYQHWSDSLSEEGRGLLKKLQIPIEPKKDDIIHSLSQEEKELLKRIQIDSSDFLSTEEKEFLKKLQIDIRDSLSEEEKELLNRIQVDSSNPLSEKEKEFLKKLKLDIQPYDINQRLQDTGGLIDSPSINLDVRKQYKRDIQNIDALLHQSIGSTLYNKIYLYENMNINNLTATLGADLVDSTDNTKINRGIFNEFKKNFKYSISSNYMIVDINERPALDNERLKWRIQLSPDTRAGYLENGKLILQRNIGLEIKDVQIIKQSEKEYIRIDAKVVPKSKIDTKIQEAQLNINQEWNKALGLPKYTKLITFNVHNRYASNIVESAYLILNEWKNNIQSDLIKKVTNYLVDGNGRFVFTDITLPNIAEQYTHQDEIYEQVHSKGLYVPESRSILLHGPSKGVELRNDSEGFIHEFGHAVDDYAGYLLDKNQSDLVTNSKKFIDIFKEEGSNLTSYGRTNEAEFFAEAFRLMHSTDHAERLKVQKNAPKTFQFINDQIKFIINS
# * hit, by the source's call; ? = inconclusive; ! = not confirmed by another sample. Rows were chosen to be rich in hits. Some 3.5% of all compounds tested hit in one or more screens of this group. Rule as the data show it, unless noted: active = inhibition above about 30%; inconclusive = no clear call, values can overlap the other calls; inactive = below that.
SMILES,BoNT-A LC inh2,BoNT F protease,Bead autofluor,Anthrax LF inh2
O=C(c1cccc(S(=O)(=O)N2CCOCC2)c1)N1CCN(c2ccccc2)CC1,-1,4,4012,-1
CC(C)c1ccc(NS(=O)(=O)c2ccc(N3C(=O)CCC3=O)cc2)cc1,0,-2,4555,4
O=C(Nc1ccnn1C1CCN(C/C=C/c2ccccc2)CC1)c1ccccc1Cl,-240,-411,56855*,-56
CC(=O)c1c(C)[nH]c(C(=O)N2CCN(c3ccc(F)cc3)CC2)c1C,-4,-5,23763*,-3
COC(=O)Nc1ccc(S(=O)(=O)N(CCO)CCO)cc1,1,2,22684*,0
CC(C)CNc1ncnc2c1ncn2[C@H]1CN(Cc2ccc(C(=O)O)cc2)C[C@@H](CO)O1,0,5,3818,-2
O=C(NCCCN1CCN(c2cccc(Cl)c2)CC1)C1(S(=O)(=O)c2ccc(Cl)cc2)CC1,0,-6,3956,-6
COCCn1c(N)c(C(=O)OCc2ccccc2)c2nc3ccccc3nc21,-1,-2,20725*,2
CCCCOC(=O)Nc1nnc(COc2ccccc2)s1,-2,0,16850*,-4
O=C(Nc1ccccc1)C1CC(=O)N(Cc2ccccc2)C1 (stereo not drawn),1,-5,5762,-4
C/C(=N\NC(=O)C(=O)Nc1cc(C)ccc1C)c1ccncc1,0,-2,4013,2
Cc1cc(NC(=O)CSc2nnc(-c3ccccc3Cl)o2)no1,1,-15,3789,-8
O=C(CC[C@H]1O[C@@H](n2cnc3c(NC(=O)c4ccccc4)ncnc32)[C@H](O)[C@@H]1O)NCc1cccc2ccccc12,-1,-1,5892,2
Cc1cc(-n2c(=O)c(C#N)cc3c(=O)n4cccc(C)c4nc32)no1,2,5,21724*,-4
CCOC(=O)C(=O)Nc1ccccc1C(=O)NC(C)C,0,0,22964*,-1
Cc1ccc(CN=c2c([N+](=O)[O-])nn(-c3ccc(Cl)cc3)n2O)cc1,1,6,3862,-10
CC(C)(C)NC(=O)C(c1ccco1)N(C(=O)Cn1nnc(-c2ccc(F)cc2)n1)c1cccc(F)c1 (stereo not drawn),0,1,22593*,-1
COc1ccc(CNC(=O)C2CCN(S(=O)(=O)c3ccc4c(c3)N(C(C)=O)CCO4)CC2)cc1,-3,-6,6550,-4
O=C1NC[C@H](CCCCN2C[C@H](Cc3ccccc3)N(CCC3CCCCC3)C(=O)C2=O)N(CCc2ccc(O)cc2)C1=O,0,0,4163,2
O=C(c1ccc(NS(=O)(=O)c2ccc(F)cc2)cc1)N1CCC1,-2,-7,?,0
N#Cc1nc(COc2ccc(F)cc2)oc1N1CCC(Cc2ccccc2)CC1,-1,-3,16803*,-5
CSc1ccccc1Nc1ncnc(N)n1,0,3,6158,-7
O=C(Nc1cccc2nsnc12)c1cccs1,2,4,21640*!,0
O=C(CNC(=O)Cc1ccccc1)NCC(=O)OCc1ccc(C(=O)c2ccccc2)cc1,-1,-3,16310*,-7
COc1ccc(CCNC(=O)C(C)n2nc(C)c3c(C)n(-c4ccc(C)cc4)nc3c2=O)c(OC)c1 (stereo not drawn),0,2,5688,0
SMILES,BoNT-A LC inh2,BoNT F protease,Bead autofluor,Anthrax LF inh2
N#Cc1c(N)nc(SCC(=O)C23CC4CC(CC(C4)C2)C3)c(C#N)c1-c1ccc(Cl)cc1,0,-1,2861,1
CCCC1=C(C(=O)OCC)C2(C(=O)Nc3ccc(C)cc32)C(C#N)=C(N)O1 (stereo not drawn),?,1,20310*,2
CCCN1C(=O)/C(=C2\SC(N3CCCCC3)=NC2=O)c2ccccc21,0,?,3963,-4
CC(=O)NCCn1c(SCC(=O)NCCC(C)C)nc2ccccc2c1=O,-4,-3,23356*,0
COc1cc2c(cc1OC)[C@@H](NC(=O)CCC1CCCCC1)[C@H](O)C2,-1,2,3684,-7
Nc1nonc1-c1noc(-c2ccccc2)n1,6,8,20869*,0
COc1ccccc1C(=O)NCC(=O)NCCc1ccc(Cl)cc1,-1,-5,4337,8
CN(c1ccccc1C(=O)Nc1cccc(Cl)c1Cl)S(C)(=O)=O,0,0,22508*,-2
O=C(CSc1nnc(-c2cccs2)n1-c1ccccc1)N1CCCC1,-3,-3,21472*,-2
O=C(CCC(F)(F)F)N1CCCC(N2CCN(c3cccc(Cl)c3)CC2)C1 (stereo not drawn),-1,?,3738,19
CCOC(=O)c1cc(OC(=O)c2cccc([N+](=O)[O-])c2)n(-c2ccccc2)n1,?,-3,17208*,0
COC(=O)COc1ccc(S(=O)(=O)NCCC2=CCCCC2)cc1,0,-1,5915,-5
COc1ccc(S(=O)(=O)NC2CCCC2)c(OC)c1,2,14,4167,3
CCCNC(=O)C(=O)N/N=C/c1cccs1,1,3,10484,3
CC(=O)N(C)C1=C(N2CCOCC2)C(=O)c2ccccc2C1=O,-4,-4,24878*,-3
COc1cccc(-n2c(/C=C/c3ccc(O)c(O)c3)nc3ccccc3c2=O)c1,0,-6,2861,-2
CCNc1nc(SCC(=O)Nc2ccc(Cl)c(Cl)c2)nc(N(C)C)n1,0,-2,4139,-2
CCN(C(=O)c1ccc(NC(C)=O)cc1)c1ccccc1,4,3,21341*,0
Cc1ccc(SC(C)C(=O)Nc2ccncc2)cc1 (stereo not drawn),2,2,22693*,1
COC(=O)c1c(NC(=O)CN2CCC3(O)CCCCC3C2c2cc(OC)ccc2OC)sc(C)c1C (stereo not drawn),0,0,2118,-1
COc1ccccc1OCC(=O)Nc1ccc(C(N)=O)cc1,-2,-2,21458*,-1
O=C(Cc1cccc(NC(=O)C2CCN(S(=O)(=O)c3cccc([N+](=O)[O-])c3)CC2)c1)Nc1cccc(C(=O)N2CCOCC2)c1,0,-2,3881,-5
O=C(O/C(=C/c1ccccc1)C(F)(F)F)c1ccccc1,0,0,3436,-6
O=C(CCn1c(=S)[nH]c2ccccc2c1=O)NCC1CCCO1 (stereo not drawn),5,5,21058*,-1
O=c1[nH]c2ccc(S(=O)(=O)N3CCN(Cc4ccccc4)CC3)cc2[nH]c1=O,-3,-4,21331*,-1
SMILES,BoNT-A LC inh2,BoNT F protease,Bead autofluor,Anthrax LF inh2
O=C1OCc2cc(NC(=O)C3CCCO3)ccc21 (stereo not drawn),?,-14,?,?
S=C1NCN(C2CCCCC2)CN1CCc1ccccc1,0,14,3963,?
COC(=O)c1cc(C(=O)OC)cc(N2C(=O)CC(NNC(=O)c3ccccc3Br)C2=O)c1 (stereo not drawn),-6,-8,17445*,-8
CC12CC3(C)CC(C)(C1)CC(C(=O)NC1=NCCS1)(C2)C3,?,-18,23810*,-3
CC1CN(c2cc3nccnc3cc2F)CC(C)O1 (stereo not drawn),?,1,16271*,1
CC(C)C(=O)Nc1cccc(C(=O)Nc2ccccc2C(=O)O)c1,0,-1,20875*,-2

# Screening results: PubChem BioAssay, NMMLSC
